From PubChem
SMN2 splice up – SMN2 splice variant enhancement. HEK293 SMN2-luciferase splicing reporter, luminescence, 30-36 h. Potency, µM (top dose mostly 46.1 µM), inactives show at the top dose activity change, positive = activation, usual class: activators. actives 2.8% (n = 210,000); also: % of control where 0% means no effect; nearly all actives have a fitted effect of over 55% in size
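HEK293 cells carry an SMN2 minigene-luciferase reporter in which exon 7 inclusion puts luciferase in frame. Cells were seeded at 2000 cells/well, attached for 10-12 hours, then exposed to compounds for 30-36 hours at 37C before ONE-Glo luminescence.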
Rab9 prom act – Rab9 promoter activation | Huh7 Rab9 promoter-luciferase reporter, luminescence, 24 h | Potency, µM (doses to about 9.22 µM), for inactives: top-dose activation, negative = inhibition, usual class: activators | actives 2.8% (n = 320,000); also: % of control where 0% means no effect; nearly all actives have a fitted effect of over 60% in size
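Cells were plated at 1500 per well in reduced-serum medium with 10% FBS and left 2 h. Compound in DMSO was then added for 24 h at 37 °C. Reporter signal was read by luminescence after 10 min with luciferase detection reagent.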
ELG1 genotox – genotoxicity induction in ELG1-luciferase HEK293T cells; HEK293T ELG1-luciferase reporter, luminescence, 16 h; Potency, µM (doses to about 46 µM), for inactives: at the top dose activity change, positive = activation, actives largely listed as activators; actives 1.3% (n = 330,000); AID 504466; also: % of control where 0% means no effect; nearly all actives have a fitted effect of over 60% in size
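Quantitative HTS format in 1536-well plates. HEK293T ELG1-luciferase reporter cells receive test compound and are incubated 16 hr at 37 °C, 5% CO2; ONE-Glo added, 30 min room temperature, then luminescence read.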
NPC1 prom act – activators of NPC1 promoter | Huh7 NPC1 promoter luciferase reporter, 24 h | Potency, µM (titrated, usually from 9.22 µM), for inactives: top-dose activation, most hits filed as activators | actives 2.4% (n = 320,000); also: % of control where 0% means no effect; nearly all actives have a fitted effect of over 60% in size
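Luminescence from an NPC1 promoter-driven luciferase reporter in stably transfected Huh7 cells was measured after 24 h compound treatment at 37 °C, followed by 10 min ambient incubation with luciferase detection reagent.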
FLuc counter – firefly luciferase modulation, counter-screen for miR-21 project | actives 6.9% (n = 360,000) | Potency, µM (titrated, usually from 57.5 µM), for inactives: top-dose activity change, negative = inhibition, most hits filed as inhibitors | purified FLuc, Km substrates, luminescence inhibition;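 also: plate controls were vehicle for no effect and reference inhibitor for full effect; nearly all actives have a fitted effect of over 55% in size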
Target sequence (P08659 whole entry, looked up): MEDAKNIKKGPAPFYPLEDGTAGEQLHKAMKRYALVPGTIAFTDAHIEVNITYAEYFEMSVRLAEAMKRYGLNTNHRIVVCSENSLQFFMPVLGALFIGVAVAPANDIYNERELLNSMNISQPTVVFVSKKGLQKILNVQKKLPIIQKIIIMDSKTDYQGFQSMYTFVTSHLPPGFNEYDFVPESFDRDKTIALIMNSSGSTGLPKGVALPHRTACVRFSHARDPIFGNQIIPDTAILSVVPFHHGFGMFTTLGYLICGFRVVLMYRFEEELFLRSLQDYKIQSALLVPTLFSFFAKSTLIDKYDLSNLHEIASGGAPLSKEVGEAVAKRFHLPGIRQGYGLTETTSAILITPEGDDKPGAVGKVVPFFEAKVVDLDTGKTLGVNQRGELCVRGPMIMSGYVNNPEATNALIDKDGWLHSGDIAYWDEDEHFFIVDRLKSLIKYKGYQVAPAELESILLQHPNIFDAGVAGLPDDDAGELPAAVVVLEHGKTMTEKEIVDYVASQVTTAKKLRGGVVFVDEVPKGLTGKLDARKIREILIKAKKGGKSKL
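Purified P. pyralis luciferase (10nM final) with 10uM D-luciferin and 10uM ATP (Km levels) in 50mM Tris acetate pH 7.5, 10mM Mg acetate, 0.01% Tween-20, 0.05% BSA; qHTS 6-point titration, ~60 µM downward; luminescence read.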
An asterisk follows results filed as active; ? = inconclusive; · = not tested or not shown; [ ] = remark or other dose. Sampled rows, rich in hits. Any-hit rate of the full collection: about 7.5%. Calls follow the shape of the dose curve; as a rule, active = well fitted curve in the direction sought with a large enough effect; inconclusive = small, poorly fitted or top-dose-only effect, or another doubt; inactive = no such curve, though single readings can be large; an effect the other way counts as inactive or inconclusive. Potency is read from the fitted curve at half-maximal effect.

SMILES | SMN2 splice up | Rab9 prom act | ELG1 genotox | NPC1 prom act | FLuc counter
O=C1CC(c2ccccc2)Sc2nc3ccccc3n21 (configuration not stated) | ? | 10.4% | ? | -0.8% | 4.78µM*
CCOC(=O)c1csc(NC(=O)c2ccc(OCC)cc2)n1 | -39.2% | ? | -5.5% | 11.2% | 6.75µM*
COc1cc(C(=O)Nc2ccc(S(=O)(=O)N(C)c3ccccc3)cc2)cc(OC)c1OC | ? | 10.0% | 10.8% | -6.5% | -0.8%
CC(C)[C@H](NC(=O)c1ccccc1F)C(=O)OCCN1C(=O)c2ccccc2C1=O | · | · | -0.7% | · | ·
Oc1ccc(N=C/C=C/c2ccc(Br)cc2)cc1-c1nc2ccccc2s1 | -1.2%[1.84 µM] | ? | ? | 3.16µM* | 7.57µM*
O=C(Nc1ccc2snnc2c1)Nc1cccc2ccccc12 | -7.9% | 4.3% | -0.9% | -3.9% | 21.3µM*
Cc1ccc(C(=O)/C=C/c2ccc(-c3ccccc3[N+](=O)[O-])o2)cc1 | -1.4% | 16.7% | 10.7% | ? | 19µM*
O=C(O)COn1c(-c2ccc(Cl)cc2)nc2ccc(Cl)cc21 | 16.0% | 7.1% | ? | 2.3% | 9.53µM*
O=C(N/N=C/c1ccco1)c1ccncc1 | -8.7% | -3.4% | 4.6% | 1.2% | -5.0%
Cc1cnc(C(=O)Nc2ccc(C(=O)N(C)C3CCCCC3)cc2)cn1 | -9.1% | 5.6% | 1.0% | 0.5% | 1.5%
CC(=O)Nc1ccc(-c2nc3ccccc3c(=O)o2)cc1 | · | 5.7% | -1.2% | -0.3% | 2.69µM*
O=C(NC(=S)Nc1cccc([N+](=O)[O-])c1)c1ccccc1 | · | 3.98µM* | 13.5% | ? | ?
CSS(=O)(=O)c1cccc2cccnc12 | · | -2.4% | -2.3% | -2.0% | ?
Cc1ccc(C)c(NC(=O)Cc2nc(CNCC(C)C)cs2)c1 | · | -0.6% | -0.9% | 1.9% | -0.3%
COc1ccc(-c2cccc(C(=O)Nc3ccc(OC)c(OC)c3)c2)cc1 | -23.1% | -0.5% | 0.2% | -8.8% | 10.7µM*
CC(=O)c1cc(C(=O)Nc2ccc(C(=O)O)cc2)oc1C | 0.0% | 4.4% | 2.1% | -1.3% | -2.8%
Cc1ccc(/C=C2\SC(N)=NC2=O)s1 | ? | 9.8% | 2.7% | 8.0% | ?
Cc1ccc(C)c(NC(=O)C(c2ccccc2)N2CCOCC2)c1 (configuration not stated) | · | -4.0% | -2.1% | 1.8% | 5.2%
CCCCOc1ccc(C(=O)Nc2onc3c2CCCC3)cc1 | 22.4µM* | · | · | · | 1.69µM*
CSc1nc2nc(-c3ccccc3)cc(=O)n2[nH]1 | ? | 1.2% | ? | 18.7% | 6.75µM*
O=C(Nc1nc2ccccc2c(=O)s1)c1ccco1 | · | -12.7% | -0.1% | -1.9% | 15.1µM*
O=C(CSc1nc2c(c(=O)[nH]1)CCCC2)Nc1ccc(Br)cc1 | · | · | · | · | -0.5%
Fc1cccc(Cl)c1CNCc1cccnc1 | · | 8.6% | -6.3% | -4.2% | -1.7%
O=C(Nc1cccc2cccnc12)c1cccc2ccccc12 | -23.0% | -5.9% | 13.4% | -0.6% | ?
COc1ccc(/C=N/NC(=O)C2COc3ccccc3O2)cc1OC (configuration not stated) | 5.0% | 1.0% | 6.6% | -1.9% | 19µM*
SMILES | SMN2 splice up | Rab9 prom act | ELG1 genotox | NPC1 prom act | FLuc counter
COc1ccc(-c2cn3nc(C)c(C)nc3n2)cc1OC | · | 2.82µM* | 5.3% | ? | ?
COc1ccc(NC(=O)CSc2n[nH]c(CNc3cccc(C)c3)n2)cc1 | · | 2.5% | 10.4% | -7.0% | ?
CC1=C(C(=O)Nc2cccc(C(F)(F)F)c2)C2(CCCCCC2)OC1=O | · | · | · | · | -2.1%
CCN(CC)C(=O)CCCSc1nnc(Nc2ccccc2F)s1 | · | 1.78µM* | 17.2% | ? | 16.9µM*
Cc1cc(NC(=O)c2cc3ccccc3o2)ccc1NC(=O)c1ccccc1 | · | 14.7% | -7.9% | -1.1% | ?
Cc1ccc(NC(=O)NC2CCCCCCC2)cc1 | · | 2.24µM* | ? | 1.26µM* | 7.57µM*
Cc1cnc(C(=O)Nc2ccc(C(C)C)cc2)cn1 | 10µM* | 1.26µM* | ? | 3.55µM* | 8.49µM*
N#C/C(=C/c1ccc(-c2ccccc2[N+](=O)[O-])o1)C(N)=O | -0.1% | 0.3% | 3.4% | -6.2% | 4.3%
COc1cccc(-c2cc(C(=O)NCc3ccc(F)cc3)no2)c1 | -2.7% | · | · | · | -11.9%
COc1cccc(-c2ocnc2C(=O)Nc2ccc3c(c2)CCC3)c1 | · | 9.1% | 16.3% | -1.3% | 19µM*
COc1ccc(-n2nc(C(=O)NCC(=O)N3CCN(Cc4ccccc4)CC3)c3ccccc3c2=O)c(OC)c1 | · | -0.3% | 0.6% | -0.1% | ?
COc1cccc(OCc2cc(C(=O)N3CCN(C)C(c4ccccc4)C3)no2)c1 (configuration not stated) | · | ? | 6.9% | 26.3% | 26.9µM*
CSc1nnc2[nH]c(=O)cc(C)n12 | · | · | · | · | 6.5%
COc1cccc2cc(C(=O)NCc3ccccc3)c(=N)oc12 | · | 2.6% | 13.8% | -3.6% | 10.7µM*
COc1ccc(-n2ccnc2CN2CCCC(CO)(Cc3cccc(OC)c3)C2)cc1 (configuration not stated) | · | 1.5% | -8.7% | -2.8% | 23.9µM*
COc1ccc2c(c1)Cc1sc(NC(C)=O)nc1-2 | 5.62µM* | 0.794µM* | 8.2µM* | 1µM* | 4.78µM*
COc1ccccc1N1CCN(C(=O)Nc2cccc(Cl)c2)CC1 | -17.1% | 0.9% | 7.9% | 12.7% | ?
Cc1ccc(C(=O)O)c(C(=O)Nc2nc3ccccc3s2)c1 | · | 19.5% | 5.7% | 19.5% | 15.1µM*
Cc1c(O)cc2c(c1O)C(=O)CC(c1ccccc1)O2 (configuration not stated) | · | -1.6% | 3.3% | 1.2% | -18.9%
CSc1nc2ccc3nc(NC(=O)c4ccccc4)sc3c2s1 | ? | 3.55µM* | ? | 3.16µM* | ?
CCc1ccc(NC(=O)CSc2ccccn2)cc1 | 28.9% | ? | 3.8% | 16.3% | 13.5µM*
NC(=O)c1ccc(-c2ccc(Br)cc2)o1 | 3.4% | 7.8% | ? | 6.9% | 19µM*
COc1cc2c(cc1OC)C1N(CC2)C(=O)CCC12C(=O)CCCC2=O (configuration not stated) | 29.2% | · | · | · | ·
Cc1coc2cc3oc(=O)c(CC(=O)NCc4cccc(Cl)c4)c(C)c3cc12 | -9.4% | · | · | · | -6.2%
COC(=O)C1(C(=O)OC)C/C=C\Cc2ccccc2[C@@H]1C[N+](=O)[O-] | -5.7% | · | · | · | ·
CCC(Cc1ccccc1)NC(=O)CSc1ccsc1[N+](=O)[O-] (configuration not stated) | 3.2% | -12.2% | -7.3% | -2.5% | -0.2%
CCC(C)Sc1ccc([C@H]2N[C@@](C)(C(=O)OC)[C@H]3C(=O)N(C)C(=O)[C@@H]23)cc1 (some centres not stated) | · | · | 3.0% | · | ·
